Measurements from PubChem BioAssay (EPA / NIEHS).
Records with an inconclusive call do not appear. Activity calls are given as the source filed them. The calls were made as follows: active = hit-call score of the fitted dose curve at least 0.9, where 1 is the maximum; inconclusive = response in the unintended direction; inactive = score below 0.9.

Test: CCTE_Harrill_HTTr_CellCount_MCF7: CCTE's Cell Proliferation Assessment for the High-Throughput Transcriptomics (HTTr) Platform, Harrill Lab (AID 2284012);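 also: cells exposed to compound for six hours; intended direction is loss of nuclei count meaning fewer cells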
Summary of the method: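 MCF-7 cells were exposed for 6 h to an eight-point dilution series; Hoechst-labeled nuclei were counted by high content imaging. Curves were fitted bidirectionally against DMSO as negative control and baseline, with signal loss indicating reduced cell count.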

In the case of `COC(=O)Nc1nc2ccc(S(=O)c3ccccc3)cc2[nH]1` (stereo unspecified), the outcome is reported as “inactive”.
